The record followed here is the supplement of paper PMC13380429.

Molecules are shown by their SMILES.

The experiment has as its system Vero E6 infected with SARS-CoV-2. Put plainly: SARS-CoV-2 infection rate relative to infected DMSO; higher = more infection, active = 60 or less. The note with it: 24 h.
`COc1cccc(NC(=O)/C=C/c2ccc(Cl)cc2)c1` (10 µM): the SARS-CoV-2 infection rate was 99.5% (inactive). With `COc1cccc2c1C(=O)c1c(O)c3c(c(O)c1C2=O)C[C@@](O)(C(=O)CO)C[C@@H]3O[C@H]1C[C@H](N)[C@H](O[C@@H]2CCCCO2)[C@H](C)O1` [pirarubicin] (10 µM), the SARS-CoV-2 infection rate is 118% (inactive). `O=C(N[C@H](Cc1ccccc1)C(=O)O)c1sc2cc(F)ccc2c1Cl` (10 µM): the SARS-CoV-2 infection rate is 79.5% (inactive). For the molecule `CCC(=O)Nc1cccc(Oc2nc(Nc3ccc(N4CCN(C)CC4)cc3OC)ncc2Cl)c1` (10 µM), the SARS-CoV-2 infection rate was 114% (inactive). With `CC1C=CC=CCCC=CC=CC=CC=CC(OC2OC(C)C(O)C(N)C2O)CC2OC(O)(CC(O)C(O)CCC(O)CC(O)CC(O)CC(=O)OC(C)C(C)C1O)CC(O)C2C(=O)O` (stereo not given) [nystatin] (10 µM), the SARS-CoV-2 infection rate was 116% (inactive). In the case of `CCCc1nc2c(C)cc(-c3nc4ccccc4n3C)cc2n1Cc1ccc(-c2ccccc2C(=O)O)cc1` [telmisartan] (10 µM) it was 100% (inactive); in that of `N=C(N)N/N=C/c1c(Cl)cccc1Cl` [guanaben-acetate] (10 µM), 114% (inactive); in that of `Nc1ncnc2c1ncn2[C@H]1CC[C@@H](CO)O1` [dideoxyadenosine] (10 µM), 99% (inactive).

For `N[C@@H]1CCN(c2cccnc2)C1` (10 µM), the SARS-CoV-2 infection rate was 102% (inactive). In the case of `CCCc1c(OCCCCc2nnn[nH]2)ccc(C(C)=O)c1O` [tomelukast] (10 µM) it was 110% (inactive); in that of `N[C@H](Cc1ccccc1)C(=O)O` [D-phenylalanine] (10 µM), 104% (inactive); in that of `NC(=O)CN1CC(O)CC1=O` (stereo not given) [oxiracetam] (10 µM), 107% (inactive).

As for `O=C([O-])CN1CCN(CC(=O)[O-])CCN([C@H](CO)[C@H](O)CO)CCN(CC(=O)[O-])CC1.[Gd+3]` (racemic) [gadobutrol] (10 µM), the SARS-CoV-2 infection rate is 109% (inactive). As to `c1ccc([C@H]2CNCc3ccccc32)cc1` [4-phenyl-1,2,3,4-tetrahydroisoquinoline] (10 µM), the SARS-CoV-2 infection rate was 114% (inactive). As to `CN1CCC(=C2c3ccccc3CCn3c(C=O)cnc32)CC1` [alcaftadine] (10 µM), the SARS-CoV-2 infection rate is 93.5% (inactive). The value for `CC(C)(Oc1ccc(C(=O)c2ccc(Cl)cc2)cc1)C(=O)O` [fenofibric-acid] (10 µM) was 97% (inactive); that for `CC[C@H](C)C[C@H](C)CCCCCCCCC(=O)N[C@H]1C[C@@H](O)[C@@H](NCCN)NC(=O)[C@@H]2[C@@H](O)CCN2C(=O)[C@H]([C@H](O)CCN)NC(=O)[C@H]([C@H](O)[C@@H](O)c2ccc(O)cc2)NC(=O)[C@@H]2C[C@@H](O)CN2C(=O)[C@H]([C@@H](C)O)NC1=O` [caspofungin] (10 µM) was 108% (inactive). Turning to `CC(C)C(=O)Nc1ccc([N+](=O)[O-])c(C(F)(F)F)c1` [flutamide] (10 µM), the SARS-CoV-2 infection rate was 112% (inactive). The value for `COc1cccc(-c2ccc(NC(=O)C3=C(C(=O)O)CCC3)c(F)c2)c1` (10 µM) was 94.5% (inactive); that for `OCc1ccccc1O[C@@H]1O[C@H](CO)[C@@H](O)[C@H](O)[C@H]1O` [salicin] (10 µM) was 99% (inactive).

On to `c1ccc2c(-c3cnn4cc(-c5ccc(N6CCNCC6)cc5)cnc34)ccnc2c1` (10 µM), for which the SARS-CoV-2 infection rate is 108% (inactive). The value for `CCC(=O)NC[C@H](Cc1ccc(OCCc2nc(-c3ccccc3)oc2C)cc1)N/C(C)=C\C(=O)c1ccc(C(F)(F)F)cc1` (10 µM) was 110% (inactive); that for `CN1C(CSCC(F)(F)F)Nc2cc(Cl)c(S(N)(=O)=O)cc2S1(=O)=O` (stereo not given) [polythiazide] (10 µM) was 100% (inactive).

On to `C[C@H](Nc1cc(-c2cnn(C)c2)cc(Nc2cnccn2)n1)c1ccc(F)cc1` (0.833333 µM), for which the SARS-CoV-2 infection rate was 114% (inactive). The value for `N=C(C[C@@H](O)COc1ccccc1-c1ccccc1)N1CCCCC1` (10 µM) was 104% (inactive); that for `CCCCNNC(=O)c1ccc(Br)cc1` (0.833333 µM) was 116% (inactive). In the case of `Cc1csc(NC(=O)CSc2ccc(-c3ccccc3)nn2)n1` (10 µM), the SARS-CoV-2 infection rate is 68.5% (inactive).

`C=CC[N@@+]12CC[C@@]34c5ccccc5N5/C=C6/[C@H]7C[C@H]8[C@@]9(CC[N@@+]8(CC=C)C/C7=C/CO)c7ccccc7N(/C=C(/[C@@H](C[C@@H]31)/C(=C\CO)C2)[C@H]54)[C@@H]69` [alcuronium] (10 µM): the SARS-CoV-2 infection rate was 114% (inactive). The value for `C[C@@]1(F)[C@H](O)[C@@H](CO)O[C@H]1n1ccc(N)nc1=O` (10 µM) was 104% (inactive); that for `CNC(=S)C1(c2ccccn2)CCCS1` (stereo not given) [picartamide] (10 µM) was 106% (inactive). In the case of `O=C1CS[C@@H](c2ccccc2Cl)c2cc(Cl)ccc2N1` (racemic) (10 µM) it was 89% (inactive). In the case of `COc1ccc(S(=O)(=O)N2CCCN(S(=O)(=O)c3ccc(OC)c(OC)c3)CC2)cc1OC` (10 µM) it was 106% (inactive); in that of `Cc1cccc(C(C)c2c[nH]cn2)c1C` (stereo not given) [medetomidine] (10 µM), 102% (inactive). As for `COc1ccc(Cn2ccc3ccc(C(=O)NO)cc32)cc1` (0.833333 µM), the SARS-CoV-2 infection rate was 111% (inactive).

For `CN[C@@H](C)C(=O)N[C@H](C(=O)N1CCC[C@H]1C(=O)N[C@H]1c2ccccc2C[C@H]1OCC#CC#CCO[C@@H]1Cc2ccccc2[C@@H]1NC(=O)[C@@H]1CCCN1C(=O)[C@@H](NC(=O)[C@H](C)NC)C1CCCCC1)C1CCCCC1` (10 µM), the SARS-CoV-2 infection rate is 112% (inactive). The value for `CC1=NN(c2ccccc2)C(=O)C1` [edaravone] (10 µM) was 101% (inactive); that for `CCN1CCN(C(=O)Cc2ccc(Nc3ncc(F)c(Nc4ccc(C(=O)Nc5ccccc5Cl)cc4)n3)cc2)CC1` [aurora-a-inhibitor-i] (10 µM) was 86% (inactive); that for `CCCCOc1ccc(-c2cncc(C(=O)NCc3cccnc3N3CCOCC3)c2)cc1Cl` (10 µM) was 108% (inactive).

With `CC(CNC1CCCCC1)OC(=O)c1ccccc1` (stereo not given) [hexylcaine] (10 µM), the SARS-CoV-2 infection rate is 112% (inactive).

In the case of `Cn1c(=O)c2[nH]c(Br)nc2n(C)c1=O` [pamabrom] (10 µM), the SARS-CoV-2 infection rate was 101% (inactive).
